Records with an inconclusive call do not appear. Entries that show only a call come without a potency. Active and inactive are the calls of the source. Calls follow the shape of the dose curve; as a rule, active = well fitted inhibition curve with a large enough effect; inconclusive = small, poorly fitted or top-dose-only effect; inactive = flat fitted curve, though single readings scatter.
Potency is read from the fitted curve at half-maximal effect.

The test in a line: Primary qHTS for inhibitors of nuclear receptor binding SET domain protein 2 (NSD2) in an isogenic RCH-ACV NSD2 p.E1099K mutant (9B) (AID 1645876). Also: nearly all actives have a fitted effect of over 70% in size. As to conditions: RCH-ACV (leukaemia line) NSD2 E1099K (9B) viability, CellTiter-Glo, 72 h; series mostly up to 44.9 µM.
For `COc1cc2ncc(-c3ccccc3)nc2cc1OC`, the Potency is 20.5 µM (active).

In the case of `CC(C)(Cc1nc(-c2ccc(O)cn2)no1)C(=O)NC1=C(C(=O)O)CCCC1`, the Potency result is “inactive”.

Take `O[C@@](Cc1ncc(CC2(C(F)(F)F)CC2)[nH]1)(c1ccc(-n2cccn2)cc1)C(F)(F)F`: the Potency was 23 µM (active).

As for `CC(C)n1c(=O)c(C(=O)NC2CC3CCC(C2)N3C[C@@H](O)CN(C)S(C)(=O)=O)cc2ccccc21` (some centres undefined), the Potency result is “inactive”.

As for `C=C(C)C1CCC2(C(=O)O)CCC3(C)C(CCC4C5(C)C(C=O)C(O)C(C)(C)C5CCC43C)C12` (centres undefined), the Potency result was “inactive”.

Regarding `CC1=C(c2ccc(NC(=O)c3c(F)cccc3F)cc2)CN(c2nccs2)CC1`, the Potency entry is “inactive”.

Regarding `CC1(C)CCCC2(C)C1C(=O)C=C(C(=O)O)C2(O)C(=O)O` (centres undefined), the Potency is 25.8 µM (active).

Turning to `CCNC1(C(N)=O)CN(c2nc(C)nc3c(-c4ccc(Cl)cc4)c(-c4ccccc4Cl)nn23)C1`, the Potency is 20.5 µM (active).

On to `C=CC(C)(O)CC/C=C(/C)COC(=O)C(C)C1CCC(C)(C=C)O1` (centres undefined), for which the Potency entry was “inactive”.

Source of the values: PubChem BioAssay (NCATS).
